Peg3 prom inh = Peg3 promoter-driven luciferase inhibitors, primary screen, cell-based, HeLa, luciferase luminescence. 360,000 compounds, 1.7% hits. inhibition, % at 20 µM. HeLa PEG-Prom luciferase reporter, overnight. AID 588405, 2011;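 active = inhibition of at least 50% at 20 µM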
MITF TRPM1 inh = inhibitors of MITF-dependent TRPM1 promoter reporter, primary screen, cell-based, SK-MEL-5, single point, luciferase. SK-MEL-5 TRPM1 promoter luciferase, 24 h. inhibition, % at 12.5 µM. 330,000 compounds, 0.83% hits. AID 488899, 2010;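 active = mean inhibition across replicates of 60% or more, whatever share of single replicates reaches that level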
EBV LMP1 NFkB = EBV LMP1-driven NF-kappaB luciferase reporter inhibitors, primary screen, cell-based, luminescence, single point | LMP1-induced NF-kappaB luciferase reporter cells | inhibition, % at 12.5 µM | 350,000 compounds, 0.69% hits; in the data active = inhibition above about 41%
HIF-2a block = HIF-2a reporter inhibitors, primary screen, luminescence, 786-0 RCC cells; 786-0 RCC cells HIF-2a reporter, luciferase luminescence, overnight; inhibition, % at 18.8 µM; 360,000 compounds, 0.72% hits; AID 624352, 2012;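 active = inhibition of the luminescence signal of 40% or more relative to plate controls, in a single-dose primary screen at 18.75 µM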
TWEAK Fn14 block = inhibitors of TWEAK-Fn14 signaling, primary screen, luciferase reporter cells, uHTS | TWEAK-stimulated Fn14 reporter cells, luciferase luminescence, 8 h | inhibition, % at 10 µM | 360,000 compounds, 2% hits; in the data active = inhibition above about 50%
TROY NFkB inh = inhibitors of TROY-driven NF-kB signaling, primary screen, Q293 LMP1-TROYcd cells, NF-kB luciferase, uHTS; Q293 LMP1-TROYcd NF-kB luciferase reporter, 4 h; AID 1347056, 2019; 360,000 compounds, 0.98% hits; inhibition, % at 10 µM;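 active = compounds whose plate-normalised and pattern-corrected inhibition of the luciferase reporter signal at the single screening dose is 50% or more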
Of the large screens only hits and unclear results are named; the others gave an inactive call. Shown are actives, neighbours in structure and some others; about 4% of the full set was active somewhere.

CC(=O)Nc1cc(-c2cccc(C(=O)NCCO)c2)cn2c(-c3ccc(F)c(Cl)c3)cnc12	none (no result: MITF TRPM1 inh, EBV LMP1 NFkB)
CC(C)(C)c1ccc(C(=O)NC(=S)Nc2nc3c(s2)CCCC3)cc1	TWEAK Fn14 block 82, TROY NFkB inh 84
COc1ccc(-c2csc3ncnc(NCCO)c23)cc1	EBV LMP1 NFkB 41.8, TWEAK Fn14 block 72.5
COc1ccccc1NC(=O)COC(=O)C1CC(=O)N(c2ccc3c(c2)OCCO3)C1 (stereo not drawn)	TWEAK Fn14 block 64.1
CC(=O)O[C@H](CC(=O)O)C[N+](C)(C)C	EBV LMP1 NFkB 59.2
CC(C)N1C(=O)C(=O)N(CC(=O)N2c3ccccc3CC2C)C1=O (stereo not drawn)	none (no result: MITF TRPM1 inh)
Cc1cc(C(=O)NC2CCCc3c2cnn3-c2cccc(C)c2C)n(C)n1 (stereo not drawn)	none
CCc1ccc(S(=O)(=O)/N=C2\C=C(Nc3cccc(C(=O)O)c3)C(=O)c3ccccc32)cc1	TWEAK Fn14 block 98
O=C(N=C1SC2CS(=O)(=O)CC2N1c1cc(Cl)ccc1Cl)C1CCCO1 (stereo not drawn)	none
CCOc1ccc(Br)cc1S(=O)(=O)Nc1cccc(S(=O)(=O)N(C)c2ccccc2)c1	TROY NFkB inh 77.2
COc1cc(/C=C2/SC(=S)N(Cc3ccccc3)C2=O)cc(Cl)c1O	TWEAK Fn14 block 65.4, TROY NFkB inh 50.6
Cc1c(CN2CCC(C(=O)Nc3cccc(-c4cccc(Cl)c4)c3)CC2)cnn1C	Peg3 prom inh 69
COC(=O)c1sc2nc(C)nc(SCC(=O)Nc3sccc3C(N)=O)c2c1C	TWEAK Fn14 block 60
Nn1c(-c2cccc(O)c2)nnc1-c1cccc(O)c1	none
Cc1ccc(Cl)cc1N1CCN(C(=O)c2cc3c(=O)[nH]c4ccccc4c3n2C)CC1	Peg3 prom inh 56.4, MITF TRPM1 inh 64.3
COc1cccc(C(C)(O)c2nc(-c3ccc(F)c(Cl)c3)cs2)c1 (stereo not drawn)	none (no result: MITF TRPM1 inh, EBV LMP1 NFkB)
Cc1cc(N2CCOCC2)ccc1/C=C1\SC(=O)N(C(C)C)C1=O	none
COc1cc(OC)cc(C(=O)NCC(C)NC(=O)c2cc(OC)cc(OC)c2)c1 (stereo not drawn)	none
NC(=O)N/N=C/c1ccc(N2CCOCC2)s1	Peg3 prom inh 52, EBV LMP1 NFkB 48
N/C(=N\OC(=O)c1cccc(Cl)c1)c1ccccn1	TWEAK Fn14 block 92, TROY NFkB inh 68
Clc1ccc(C2=Nn3c(nnc3-c3n[nH]c4c3CCC4)SC2)cc1	TWEAK Fn14 block 55
CCOc1ccc(NC(=O)Cn2cc(C(C)=O)c3ccccc32)cc1	none
COc1cc(C2c3cc4c(cc3C(OC3OC5COC(c6cccs6)OC5C(O)C3O)C3COC(=O)C23)OCO4)cc(OC)c1O (stereo not drawn)	MITF TRPM1 inh 76, EBV LMP1 NFkB 75
CC(C)C(NC(=O)c1ccc(F)cc1)C(=O)N1CCN(C(=O)c2ccco2)CC1 (stereo not drawn)	none
CCC(C(=O)OCC(=O)C1(O)CCC2C3CCC4=CC(=O)CCC4(C)C3C(O)CC21C)C(C)C (stereo not drawn)	none
Cc1c(C(=O)Nc2ccc(F)c(F)c2)oc2ccc(S(=O)(=O)N3CCCCC3)cc12	Peg3 prom inh 64, TWEAK Fn14 block 81
Oc1ccc(CCNc2ncnc3ccc(Cl)cc23)cc1	TWEAK Fn14 block 93.7, TROY NFkB inh 55.6
Nc1ccc2c(c1)C(=O)C(=O)c1ccccc1-2	Peg3 prom inh 100, MITF TRPM1 inh 107, EBV LMP1 NFkB 86, HIF-2a block 93, TWEAK Fn14 block 105, TROY NFkB inh 59
CC(C)C(=O)N1CCC1(C)C(=O)NCc1ccc(F)cc1Cl (stereo not drawn)	none (no result: MITF TRPM1 inh, EBV LMP1 NFkB)
Nc1ccn(C2OC(CO)C(O)C2O)c(=O)n1 (stereo not drawn)	none (no result: MITF TRPM1 inh, EBV LMP1 NFkB)
CCOc1cc(/C=N/N2CCN(Cc3ccccc3)CC2)ccc1O	EBV LMP1 NFkB 45
CN1CCN(C(=O)CCN2C(=O)/C(=C\c3ccc(F)cc3)SC2=S)CC1	none
O=C(NCc1cccs1)c1csc([C@@H]2C[C@H](O)[C@@H](CO)O2)n1	none (no result: MITF TRPM1 inh, EBV LMP1 NFkB)
COc1ccc(C(=O)Sc2ccc(C)cc2)cc1OC	none
Cc1ccccc1C[n+]1cccc2ccccc21	none
CN(C)/C(=N\S(=O)(=O)c1ccc(Br)cc1)c1ccccc1	none
CCN(CC)C(=O)C1=C(C)N(Cc2ccc(OC)cc2)C(=O)C(CC(=O)NCC2CCCCC2)C1 (stereo not drawn)	none (no result: MITF TRPM1 inh)
O=c1cc(-c2ccccc2)nc2c(-c3ccccc3)c(C(F)(F)F)[nH]n12	TROY NFkB inh 56 (no result: MITF TRPM1 inh, EBV LMP1 NFkB)
Cc1ccc(S(=O)(=O)NCCn2nc(C)cc2C)cc1	TWEAK Fn14 block 91
CCOc1ccc(Br)cc1S(=O)(=O)Nc1ccc(C(=O)OCC(=O)N(C)c2ccccc2)cc1	none
O=C(CCCC(=O)Nc1ccccc1Br)N/N=C/c1c(F)cccc1Cl	none
Cc1cc(NC(=O)CS(=O)(=O)c2cn(Cc3cccc(C(F)(F)F)c3)c3ccccc23)no1	none (no result: MITF TRPM1 inh, EBV LMP1 NFkB)
CCCS(=O)(=O)NC(=O)C1(C)CCCN(C(=O)c2c(OC)cccc2OC)C1 (stereo not drawn)	none (no result: MITF TRPM1 inh, EBV LMP1 NFkB)
O=c1[nH]c(=O)n([C@H]2C[C@H](O)[C@@H](CO)O2)cc1F	EBV LMP1 NFkB 50
CC(C)N1CCN(c2ccc(OC[C@H]3CO[C@](Cn4cncn4)(c4ccc(Cl)cc4Cl)O3)cc2)CC1	EBV LMP1 NFkB 56.3
CC(=O)c1c(C)[nH]c(C(=O)OCC(=O)c2ccc3c(c2)NC(=O)CO3)c1C	none
Cc1cc2nc(N3C(=O)CNC3=S)sc2cc1C	TWEAK Fn14 block 90, TROY NFkB inh 63
COC(=O)Cc1cc(OC)c(OC)cc1Cc1cc(OC)c(OC)cc1CC(=O)OC	none
O=C(Nc1ccc(N2CCN(C(=O)c3ccccc3F)CC2)cc1)c1cncc(Br)c1	TWEAK Fn14 block 63.8, TROY NFkB inh 64.1
COCCCNc1ccn2nc(-c3ccccc3)cc2n1	TWEAK Fn14 block 72 (no result: MITF TRPM1 inh, EBV LMP1 NFkB)
CCC(=O)N1CCC1(C)C(=O)NCc1ccccc1SC (stereo not drawn)	none (no result: MITF TRPM1 inh, EBV LMP1 NFkB)
CCCCN(CC)CCNC(=O)c1cc2c(-c3ccc(Cl)cc3)nn(C)c2s1	Peg3 prom inh 102.7, MITF TRPM1 inh 68.2
O=C(CN1CCN(S(=O)(=O)c2ccc(Br)cc2)CC1)N/N=C/c1ccc(Cl)c([N+](=O)[O-])c1	Peg3 prom inh 93
O=C(CNc1ccccc1)N/N=C/c1ccc([N+](=O)[O-])o1	none
Nc1ccc2c(c1)C(=O)c1ccccc1-2	none
O=C(Nc1sc2c(c1C(=O)O)CCCCC2)c1ccco1	TWEAK Fn14 block 55.5
C/C(=N\Nc1ccc(C(=O)c2c(C)cc3ccccn23)cc1[N+](=O)[O-])c1ccc(O)cc1	TWEAK Fn14 block 62
CCOC(=O)Nc1ccc2c(c1)C(=NNC(N)=S)c1ccccc1-2	Peg3 prom inh 71
COc1ccc(Sc2ccc(/C=C3\C(=O)NN(c4ccccc4)C3=O)o2)cc1	TWEAK Fn14 block 93
Cc1ccccc1NC(=O)CSc1nnc2ccc(-c3cccnc3)nn12	none

Assay outcomes from PubChem.
